# In article PMC4336329 (PLoS ONE, 2015):
# Hit rate of the full screen: of about 310,000 compounds, about 14,000 (4.5%) showed an effect of 50% or more. The effect is printed as a negative number. Only a selection was taken, and strong results are over-represented in it overall.
# Biological target: human ether-à-go-go-related gene (hERG) potassium channel (human, UniProt Q12809)
# Test: primary screen, population patch clamp on CHO cells stably expressing hERG; higher = less effect of the substance
# 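Further: peak tail current of the secondary pulse compared with the same well before compound.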
# Sequence of human ether-à-go-go-related gene (hERG) potassium channel (Q12809 whole entry, looked up): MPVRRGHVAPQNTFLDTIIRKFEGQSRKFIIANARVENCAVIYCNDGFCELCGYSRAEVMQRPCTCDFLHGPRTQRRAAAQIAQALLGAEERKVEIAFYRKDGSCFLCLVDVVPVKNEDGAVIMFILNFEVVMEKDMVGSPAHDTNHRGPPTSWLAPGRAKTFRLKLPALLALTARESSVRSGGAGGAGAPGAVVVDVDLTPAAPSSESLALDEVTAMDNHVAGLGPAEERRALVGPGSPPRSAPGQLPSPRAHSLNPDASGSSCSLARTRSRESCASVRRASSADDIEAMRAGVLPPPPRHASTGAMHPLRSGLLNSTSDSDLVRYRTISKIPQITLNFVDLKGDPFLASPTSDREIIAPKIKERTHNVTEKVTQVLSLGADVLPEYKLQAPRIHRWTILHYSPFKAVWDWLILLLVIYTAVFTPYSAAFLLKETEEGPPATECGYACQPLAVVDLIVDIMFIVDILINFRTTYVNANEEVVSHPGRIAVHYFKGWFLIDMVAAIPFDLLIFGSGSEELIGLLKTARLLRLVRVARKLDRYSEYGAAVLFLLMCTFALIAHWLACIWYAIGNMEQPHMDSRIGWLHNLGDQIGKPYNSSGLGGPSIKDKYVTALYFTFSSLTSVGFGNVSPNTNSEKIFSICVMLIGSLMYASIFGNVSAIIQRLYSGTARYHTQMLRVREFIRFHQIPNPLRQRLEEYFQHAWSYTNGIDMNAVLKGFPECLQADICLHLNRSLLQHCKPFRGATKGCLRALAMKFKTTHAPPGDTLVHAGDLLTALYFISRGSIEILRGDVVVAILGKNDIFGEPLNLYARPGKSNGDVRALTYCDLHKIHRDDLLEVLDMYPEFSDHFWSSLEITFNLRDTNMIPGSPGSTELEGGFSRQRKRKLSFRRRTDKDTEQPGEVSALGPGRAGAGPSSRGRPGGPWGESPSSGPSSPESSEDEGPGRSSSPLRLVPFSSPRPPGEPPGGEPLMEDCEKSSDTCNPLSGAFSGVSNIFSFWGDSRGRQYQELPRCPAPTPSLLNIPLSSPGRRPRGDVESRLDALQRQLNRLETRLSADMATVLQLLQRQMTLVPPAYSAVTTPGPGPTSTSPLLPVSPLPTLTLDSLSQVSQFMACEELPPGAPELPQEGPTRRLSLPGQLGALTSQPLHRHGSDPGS
row,Compound,"hERG current change (%, negative = inhibition) at 10uM [%]"
1,CC1Cc2ccccc2N1S(=O)(=O)c1cccc(C(=O)NCc2ccncc2)c1 (stereo not shown),-34.9
2,CC1=NNC(=O)/C1=C\c1cn(-c2ccccc2)nc1-c1ccc(Cl)cc1,3.69
3,Cc1cc(N2CCN(c3cccc(C(F)(F)F)c3)CC2)n2ncnc2n1,-37
4,CN1CCC(N(C)C(=S)NC(=O)c2cc(-c3cccc(Br)c3)nc3ccccc23)CC1,-15.3
5,Cc1cccc(N=CC=C2OC(C)(C)C(C)(C)O2)c1,3.43
6,Oc1c(C(c2cccs2)N2CCN(c3ccccc3)CC2)ccc2cccnc12 (stereo not shown),7.17
7,CC1(C)CC(=O)C2=C(C1)NC(=O)CC2c1cc(F)ccc1F (stereo not shown),-21.6
8,CCOC(=O)c1c(CSc2cccs2)n(C)c2cc(Br)c(O)c(CN(C)C)c12.Cl,-68.3
9,O=S(=O)(Nc1c(O)ccc2ccccc12)c1cccc2ccccc12,6.79
10,O=C1NC2NC(=O)N([N+](=O)[O-])C2N1 (stereo not shown),14.6
11,CCCSc1nsc(NC(=O)CC)n1,-30.5
12,COc1ccc(NC(=O)NCc2ccc3c(c2)OCO3)c(OC)c1,11.5
13,Cc1ccc(NC2=Nc3ccccc3CS2)cc1,8.04
14,COc1ccccc1NC(=O)CCN1C(=O)/C(=C/c2cc(OC)c(OC)c(OC)c2)SC1=S,13.8
15,CCOC(=O)c1sc2nc(C)nc(NCc3ccccc3)c2c1C,9.35
16,Cc1nonc1OCCNc1ccc([N+](=O)[O-])cc1[N+](=O)[O-],-54.7

row,Compound,"hERG current change (%, negative = inhibition) at 10uM [%]"
1,CN(CCOc1ccc(Cl)cc1)C(=O)c1cc(S(=O)(=O)N2CCOCC2)ccc1N1CCCC1,-63.7
2,COC(=O)COc1ccc2c(-c3cccc([N+](=O)[O-])c3)cc(=O)oc2c1,-31.8
3,CC(C)C[C@@H](CSc1ccc(Br)cc1)N1CCN(CC(C)C)CCC1=O,-68.6
4,O=[N+]([O-])c1ccc(NC2CCN(Cc3ccccc3)CC2)c([N+](=O)[O-])c1,-85.4
5,COc1ccccc1/C(O)=C(\C#N)c1nc2ccccc2[nH]1,15
6,CN1CCN(S(=O)(=O)c2ccc(N(C)Cc3ccc(OC(F)F)cc3)c([N+](=O)[O-])c2)CC1,-60.8
7,COc1cccc(NC(=O)c2cn(C)c(=O)c3cc(OC)c(OC)cc23)c1,6.54
8,CCOC(=O)C(=CNc1cccnc1Oc1ccc(C)c2c1CCC2)C(=O)OCC,-5.67
9,COc1ccc(-n2c(Cc3cccn3C)nnc2SCC(=O)Nc2ccccc2)cc1,-19.5
10,CCOC(=O)c1cnc(SCC(=O)NCc2ccco2)nc1N,-14.5
11,CC1CN(c2nc3ccccn3c(=O)c2/C=C(\C#N)C(N)=O)CC(C)O1 (stereo not shown),21.1
12,CC1CC(C)CN(CCCNC(=O)CN2C(=O)c3cccnc3Oc3ccc(Cl)cc32)C1 (stereo not shown),-30.7
13,CN(C)S(=O)(=O)Nc1cccc(Br)c1,-14.2
14,N#C/C(=C\c1cccnc1)c1ccc([N+](=O)[O-])cc1,-56.3
15,CCn1c(=O)[nH]c(=O)c2c(N)c(C(=O)c3ccccc3OC)sc21,-15.2
